Measurements taken from PubChem BioAssay (NCI).
This is part of a sample that, as a whole, favours compounds with a hit. Of some 79,000 tested, about 15% had one in any assay. Calls of active or inactive are those of the source. Rule as the data show it: active = growth inhibition above about 70%; inactive = the rest.

Assays:
[1] = NCI Yeast Anticancer Drug Screen. Data for the rad52 strain (AID 147);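 also: 0% = growth of vehicle-treated control cultures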; conditions: S. cerevisiae rad52 mutant growth inhibition, hits give high values
Outline: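 Measured: yeast growth inhibition. System: strain with a defined DNA damage repair alteration. Reference: vehicle-treated control cultures.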

[2] = NCI Yeast Anticancer Drug Screen. Data for the wt1 strain (AID 149);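 also: 0% = growth of vehicle-treated wt1 cultures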; conditions: S. cerevisiae wt1 strain (SPY 50644) growth inhibition, hits give high values
Outline: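 Yeast wt1 strain exposed to compounds; growth inhibition measured relative to vehicle-treated controls.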

[3] = NCI Yeast Anticancer Drug Screen. Data for the rad50EPP+ strain (AID 151);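 also: 0% = growth of vehicle-treated control cultures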; conditions: S. cerevisiae rad50 mutant strain, hits give high values
Outline: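 One strain with a rad50 alteration (rad50EPP+) was compound-treated, its growth then compared to that of vehicle controls.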

[4] = NCI Yeast Anticancer Drug Screen. Data for the rad50 strain (AID 155);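 also: 0% = growth of vehicle-only cultures of the same strain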; conditions: S. cerevisiae rad50 strain growth inhibition, hits give high values
Outline: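 Yeast carrying a defined DNA repair defect were exposed to test compounds, and growth was compared with vehicle-treated controls to give percent inhibition.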

[5] = NCI Yeast Anticancer Drug Screen. Data for the mec2-1 strain (AID 157); conditions: S. cerevisiae mec2-1 strain, hits give high values
Outline: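 Test agents were screened against the mec2-1 yeast strain, with defined DNA repair or cell cycle alteration. Growth was scored as inhibition against vehicle-only controls.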

[6] = NCI Yeast Anticancer Drug Screen. Data for the sgs1 mgt1 strain (AID 161);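 also: 0% = growth of cultures given vehicle only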; conditions: S. cerevisiae sgs1 mgt1 strain, hits give high values
Outline: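 Genetically altered yeast, compound exposure, growth inhibition relative to vehicle.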

[7] = NCI Yeast Anticancer Drug Screen. Data for the CLN2oe strain (AID 163);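 also: 0% = growth of vehicle-only control cultures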; conditions: S. cerevisiae CLN2oe strain, hits give high values
Outline: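 Here, growth inhibition in a cell-cycle-altered yeast strain after compound exposure was quantified against vehicle control growth.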

[8] = NCI Yeast Anticancer Drug Screen. Data for the cln2 rad14 strain (AID 165);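 also: 0% = growth equal to vehicle treated cultures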; conditions: S. cerevisiae cln2 rad14 strain, hits give high values
Outline: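 Growth of compound-exposed yeast (cln2 rad14 genotype) measured and expressed as inhibition relative to vehicle.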

[9] = NCI Yeast Anticancer Drug Screen. Data for the bub3 strain (AID 167); conditions: S. cerevisiae bub3 mutant strain, hits give high values
Outline: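 Compounds were applied to a genetically altered yeast strain carrying a cell-cycle control defect. Growth inhibition was scored against vehicle-treated controls.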

[10] = NCI Yeast Anticancer Drug Screen. Data for the mlh1 strain (AID 171);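 also: 0% = growth of vehicle-treated control cultures of the same strain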; conditions: S. cerevisiae mlh1 strain growth inhibition, hits give high values
Outline: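 Here the genetically defined yeast mutant is grown with each compound, and the extent to which its growth falls below that of vehicle-exposed cells is reported.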

[11] = NCI Yeast Anticancer Drug Screen. Data for the sgs1 strain (AID 173);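 also: 0% = growth of vehicle-only control cultures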; conditions: S. cerevisiae sgs1 mutant, hits give high values
Outline: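 Relative growth inhibition, referenced to vehicle, was determined in a yeast strain with a defined alteration affecting DNA damage repair or cell cycle control after compound exposure.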

[12] = NCI Yeast Anticancer Drug Screen. Data for the mlh1 rad18 strain (AID 175); conditions: S. cerevisiae mlh1 rad18 strain growth inhibition, hits give high values
Outline: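 In this whole-cell yeast screen, a strain with altered DNA damage repair is challenged with compound, and its growth is measured against matched vehicle-treated controls.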

[13] = NCI Yeast Anticancer Drug Screen. Data for the rad18 strain (AID 177); conditions: S. cerevisiae rad18 mutant growth inhibition, hits give high values
Outline: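 Screen uses a yeast strain with a defined lesion in DNA damage repair; compound effect is read as loss of growth compared to untreated vehicle cultures.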

[14] = at 5.0 µM (retest, dose inferred, filed as 0.5)
[15] = at 50.0 µM (retest, dose inferred, filed as 5.0)

Measured: growth inhibition

COC(=O)c1oc([N+](=O)[O-])c(Cl)c1Cl
active: [1]; at 1.2 µM 78% | [1]; at 11.0 µM 71% | [1]; at 33.0 µM 95% | [1]; at 100.0 µM 99% | [2]; at 33.0 µM 89% | [2]; at 100.0 µM 99% | [3]; at 1.2 µM 95% | [3]; at 3.7 µM 93% | [3]; at 11.0 µM 93% | [3]; at 33.0 µM 98% | [3]; at 100.0 µM 98% | [4]; at 1.2 µM 95% | [4]; at 3.7 µM 79% | [4]; at 11.0 µM 86% | [4]; at 33.0 µM 96% | [4]; [15] 99% | [4]; at 50.0 µM 97% | [4]; at 100.0 µM 98% | [5]; at 1.2 µM 94% | [5]; at 3.7 µM 70% | [5]; at 11.0 µM 73% | [5]; at 33.0 µM 99% | [5]; [15] 100% | [5]; at 50.0 µM 99.7% | [5]; at 100.0 µM 99% | [6]; [15] 99% | [6]; at 50.0 µM 99% | [7]; at 1.2 µM 98% | [7]; at 11.0 µM 79% | [7]; at 33.0 µM 92% | [7]; at 100.0 µM 99% | [8]; [15] 99% | [8]; at 50.0 µM 98.5% | [9]; at 1.2 µM 71% | [9]; at 33.0 µM 97% | [9]; [15] 100% | [9]; at 50.0 µM 99.2% | [9]; at 100.0 µM 98% | [10]; at 1.2 µM 77% | [10]; at 11.0 µM 78% | [10]; at 33.0 µM 99% | [10]; at 100.0 µM 99% | [11]; at 1.2 µM 82% | [11]; at 11.0 µM 78% | [11]; at 33.0 µM 96% | [11]; at 100.0 µM 96% | [12]; [15] 99% | [12]; at 50.0 µM 99.5% | [13]; at 1.2 µM 93% | [13]; at 3.7 µM 92% | [13]; at 11.0 µM 89% | [13]; at 33.0 µM 98% | [13]; at 100.0 µM 99%
inactive: [1]; at 3.7 µM 66% | [2]; at 1.2 µM 26% | [2]; at 3.7 µM 22% | [2]; at 11.0 µM 39% | [4]; [14] 21% | [5]; [14] 35% | [6]; [14] 36% | [7]; at 3.7 µM 45% | [8]; [14] 10% | [9]; at 3.7 µM 41% | [9]; [14] 47% | [9]; at 11.0 µM 34% | [10]; at 3.7 µM 62% | [11]; at 3.7 µM 57% | [12]; [14] 58%
